A selection: hits, their analogues and other compounds. The true share with any hit is near 7.6%.
VP16 counter – counter-screen for ROR gamma inhibitors: Gal4-VP16 reporter. AID 2546. 310,000 tested, 3.5% active. Drosophila S2 Gal4-VP16 UAS-luciferase, luminescence, 20 h. Potency, µM (top dose mostly 53.6 µM), most hits filed as inhibitors;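 note: Gal4-VP16 expression switched on by copper sulfate through the metallothionein promoter; nearly all actives have a fitted effect of over 50% in size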
Giardia kill – Giardia lamblia killing; Giardia lamblia trophozoite viability; activity change, % at 7.66 µM, hits read low; 340,000 tested, 0.15% active; AID 540267; in the data active = activity change below about -80%; inconclusive = between about -30% and that limit;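 note: parasites exposed to compound for two days anaerobically before the ATP read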
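Media and compound were dispensed first, then trophozoites at 100 cells/well; plates sat 48 hrs at 37 deg C without oxygen before ATP luminescence reagent was added and read after 15-30 min at room temperature.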
BRCA1 expr up – BRCA1 expression activation. MCF7-BRCA1-FFLuc reporter, luminescence, 48 h; response scale: scaled: vehicle 0%, 10 µM genistein 100%. Potency, µM (titrated, usually from 46.1 µM), usual class: activators. 380,000 tested, 1.1% active; note: nearly all actives have a fitted effect of over 80% in size
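Compounds are tested at multiple concentrations on MCF7 BRCA1-luciferase reporter cells seeded at 2000 per well; after 48 h, a single luminescence end-point is taken and curves fitted to the normalized data.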
p53 reactivation – restores transcriptional activity of mutant p53. H1299 p53-A138V BP100-luciferase reporter, luminescence, 24 h. Potency, µM (doses to about 92.2 µM), usual class: activators. 320,000 tested, 0.063% active. AID 504706; note: nearly all actives have a fitted effect of over 45% in size
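p53-null H1299 cells stably carrying temperature-sensitive p53-A138V and a BP100-luciferase reporter were pinned with compounds (4-point, 1:5 series) and held 24 hrs at 37 deg C. Luminescence was read 10 min after detection reagent.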
ELG1 DNA repair – blocks ELG1-dependent DNA repair in HEK293T cells; Potency, µM (titrated, usually from 46.1 µM), hits mostly inhibitors; 330,000 tested, 2.3% active; HEK293T ELG1-luciferase reporter, luminescence, 16 h; DNA damage induced by 5-fluorouridine; AID 504467; note: nearly all actives have a fitted effect of over 55% in size
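Cells (2,000 per well) received 5-fluorouridine plus test compound or DMSO and were incubated 16 hr at 37 °C, 5% CO2. Luciferase activity was read by luminescence 30 min after ONE-Glo addition; signal suppression marked inhibition of damage-induced ELG1 function.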
RORgamma inh – blocks mouse ROR gamma transcriptional activity. P51450. Drosophila S2 Gal4-RORgamma UAS-luciferase reporter, 20 h. Potency, µM (top dose mostly 53.6 µM), actives largely listed as inhibitors. 310,000 tested, 5.4% active. AID 2551; note: nearly all actives have a fitted effect of over 60% in size
Target sequence (P51450 whole entry, looked up, the tested form may be a part): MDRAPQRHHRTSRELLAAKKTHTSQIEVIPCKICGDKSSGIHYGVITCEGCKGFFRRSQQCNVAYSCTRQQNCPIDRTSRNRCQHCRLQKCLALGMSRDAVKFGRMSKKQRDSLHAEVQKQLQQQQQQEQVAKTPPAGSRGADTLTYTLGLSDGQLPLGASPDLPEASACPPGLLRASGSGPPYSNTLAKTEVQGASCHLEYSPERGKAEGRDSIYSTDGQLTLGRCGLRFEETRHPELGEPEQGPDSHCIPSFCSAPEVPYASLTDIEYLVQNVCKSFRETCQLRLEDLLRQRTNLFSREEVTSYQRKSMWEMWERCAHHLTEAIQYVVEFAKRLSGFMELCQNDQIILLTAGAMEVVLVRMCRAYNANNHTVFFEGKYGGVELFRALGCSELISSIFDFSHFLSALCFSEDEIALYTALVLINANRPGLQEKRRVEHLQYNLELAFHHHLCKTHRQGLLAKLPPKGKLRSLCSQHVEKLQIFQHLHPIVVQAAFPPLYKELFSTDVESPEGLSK
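Drosophila Schneider cells stably carrying a metallothionein-driven Gal4 DBD–ROR gamma fusion and a UAS-Photinus luciferase reporter were exposed to compound for 1 hr, then induced with copper sulfate (700 uM final) for 20 hr at ambient temperature before luminescence reading.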
Of the large screens only hits and unclear results are named; the others gave an inactive call; ! = not active in a repeat. Unless noted, calls come from the whole dose curve; as a rule, active = well fitted curve in the direction sought with a large enough effect; inconclusive = small, poorly fitted or top-dose-only effect, or another doubt; inactive = no such curve, though single readings can be large; an effect the other way counts as inactive or inconclusive.

CCCCC(=O)NC(=S)Nc1cccc(Cl)c1N1CCCCC1	VP16 counter 5µM, p53 reactivation inconclusive, ELG1 DNA repair inconclusive, RORgamma inh 1.6µM
CC(C)COc1ccc(-c2cc(C(=O)NN)[nH]n2)cc1	VP16 counter inconclusive, BRCA1 expr up inconclusive, p53 reactivation inconclusive, ELG1 DNA repair inconclusive, RORgamma inh 13µM
Cc1nn(C)cc1C1Nc2ccccc2C(=O)N1O (stereo not drawn)	RORgamma inh inconclusive
COc1ccccc1N1CCN(C(=O)C(=O)c2cn(CC(=O)N3CCOCC3)c3ccccc23)CC1	none
O=C(NCCN1C(=O)S/C(=C\c2ccc(Cl)c(Cl)c2)C1=O)c1ccc2c(c1)C(=O)N(Cc1ccncc1)C2=O	VP16 counter inconclusive, ELG1 DNA repair 9.2µM, RORgamma inh inconclusive
Cc1ccc([N+](=O)[O-])c2c1C(N1CCCC1)C(C)(C)O2 (stereo not drawn)	none
C/C(=N\Nc1ccc2nncn2n1)c1ccccn1	VP16 counter inconclusive, p53 reactivation inconclusive, ELG1 DNA repair 1.16µM, RORgamma inh 8.91µM
COc1c(C(=O)NNC(=O)c2ccccc2)csc1Br	BRCA1 expr up inconclusive, ELG1 DNA repair inconclusive
C=CCSc1nn2c(=O)c3ccccc3nc2s1	BRCA1 expr up 2.8µM, ELG1 DNA repair inconclusive
Cc1cccc(N=C2NN=C(c3ccc4c(c3)OCCO4)CS2)c1	VP16 counter inconclusive, p53 reactivation inconclusive, ELG1 DNA repair inconclusive, RORgamma inh 7.9µM
COCCN(CCOC)S(=O)(=O)c1ccc(OC)cc1	none
COc1ccc(C(=O)Nc2cc3c4c(c2)CC(=O)N4CCC3)c(OC)c1	BRCA1 expr up 3.98µM, ELG1 DNA repair inconclusive (no result: VP16 counter, RORgamma inh)
COc1ccc(-c2nc3ccccc3n2Cc2ccc(C)cc2)cc1	VP16 counter inconclusive, RORgamma inh 12.6µM (no result: p53 reactivation, ELG1 DNA repair)
Cc1nn2c3c(cnc2c1-c1ccccc1)C(=O)CCC3	BRCA1 expr up 12.6µM, ELG1 DNA repair inconclusive
CCOc1cccc(=O)c2c(C)n(Cc3ccccc3)c(C)c12	ELG1 DNA repair inconclusive
Cc1ccc(NC(=O)CCCN2C(=O)c3cccc4cccc(c34)C2=O)cc1	none
COc1cc(/C=N/NC(=O)CSc2cc(C)c(Br)cc2C)ccc1O	ELG1 DNA repair 16.4µM
O=C(N/N=C/c1cn(-c2ccccc2)nc1-c1ccc(F)cc1)c1ccc2c(c1)OCO2	VP16 counter inconclusive, ELG1 DNA repair inconclusive, RORgamma inh 2.2µM
Cn1cccc1/C=N/NC(=O)c1cc(-c2cccs2)nc2ccccc12	VP16 counter inconclusive, ELG1 DNA repair inconclusive, RORgamma inh 7.1µM
Nc1c(C(=O)Nc2cccc(C(=O)O)c2)sc2nc3c(cc12)CCCC3	VP16 counter 3.2µM, Giardia kill inconclusive, ELG1 DNA repair inconclusive, RORgamma inh 2.8µM
N#CC1=C2N=C(N)c3c(sc4c3CCCCC4)N2C2=C(C(=O)CCC2)C1c1ccccc1 (stereo not drawn)	VP16 counter inconclusive, RORgamma inh 11µM
Cc1cccc(NC(=O)CNc2cc(C)ccc2C)c1	VP16 counter inconclusive, BRCA1 expr up 12.6µM
Cc1ccn2cc(CSc3ccccc3)nc2c1	VP16 counter 8.9µM, BRCA1 expr up inconclusive, p53 reactivation inconclusive, ELG1 DNA repair inconclusive, RORgamma inh 13µM
N=c1n(CC(=O)c2cccs2)c2ccccc2n1Cc1ccccc1	ELG1 DNA repair 7.3µM
COc1ccc(C2OC3=C(Nc4cc(C)c(C)cc4N3)C2=O)cc1 (stereo not drawn)	VP16 counter inconclusive, BRCA1 expr up 2.82µM, p53 reactivation inconclusive, ELG1 DNA repair inconclusive
COc1ccc(NC(=O)c2ccccc2Sc2ccc(NC(C)=O)nc2)cc1	none
CCCCCC1CCC(c2n[nH]c(=S)n2C)CC1 (stereo not drawn)	VP16 counter 4µM, ELG1 DNA repair inconclusive, RORgamma inh inconclusive
Cn1c(=O)c2cc(NC(=O)NCc3ccc(F)cc3)ccc2n1C/C=C/c1ccccc1	none (no result: VP16 counter, Giardia kill, p53 reactivation, ELG1 DNA repair, RORgamma inh)
CC1(c2ccccc2)NC(=O)N(CC(=O)N(CC(=O)Nc2ccccc2C(F)(F)F)Cc2ccco2)C1=O (stereo not drawn)	none (no result: VP16 counter, RORgamma inh)
COc1ccc(CNC(=O)Cc2csc(Nc3nc(=S)[nH]c4ccccc34)n2)cc1	VP16 counter 12.6µM, RORgamma inh 1.78µM
Cc1ccc(CC(=O)O/N=C(\N)Cc2ccc([N+](=O)[O-])cc2)cc1	VP16 counter inconclusive
O=C(NC(=S)Nc1ccccc1N1CCCC1)c1ccc([N+](=O)[O-])cc1	VP16 counter 0.11µM, Giardia kill inconclusive, RORgamma inh 0.05µM
Cc1cccc(NC(=S)NC2CC3CCCC(C2)N3Cc2ccco2)c1 (stereo not drawn)	VP16 counter inconclusive, RORgamma inh 11µM
CC(C)Oc1ccc(C2CC(=O)N(c3cccc(Br)c3)C2=O)cc1 (stereo not drawn)	RORgamma inh inconclusive
Cn1c(-c2ccc(N)cc2)nc2ccccc21	p53 reactivation inconclusive, ELG1 DNA repair inconclusive
Cc1ccc(NNC(=O)c2ccc(Cl)cc2)nn1	VP16 counter inconclusive, RORgamma inh inconclusive
CNC(=S)N/N=C(\C)c1ccc(-n2ccnc2)cc1	VP16 counter inconclusive, ELG1 DNA repair inconclusive, RORgamma inh 8.91µM
COc1cc(/C=C/c2ccc3cccc(O)c3n2)cc(Cl)c1OC	VP16 counter 4.5µM, p53 reactivation inconclusive, ELG1 DNA repair inconclusive, RORgamma inh 0.79µM
COc1ccc(OC(=O)c2cc3ccccc3o2)cc1	none
COc1ccccc1C(=O)NCC(=O)N(C)Cc1nc2ccccc2c(=O)[nH]1	none (no result: VP16 counter, Giardia kill, p53 reactivation, ELG1 DNA repair, RORgamma inh)
O=C(Nc1nc(-c2ccccc2)c(-c2ccccc2)o1)c1ccc(F)cc1	VP16 counter 2.8µM, RORgamma inh 1.4µM
CC(=O)c1c(N)[nH]c(-c2ccccc2)nc1=S	VP16 counter 0.79µM, RORgamma inh 0.32µM
Fc1ccc(N2CCN(c3nc(CN4CCOCC4)nc4scc(-c5ccccc5)c34)CC2)cc1	ELG1 DNA repair inconclusive, RORgamma inh 10µM
COC(=O)CCC(=O)Nc1cc(OC)c(OC)cc1Cc1nccc2cc(OC)c(OC)cc12	none
CCCC(c1nnnn1CC1CCCO1)N1CCN(c2nc3ccccc3s2)CC1 (stereo not drawn)	ELG1 DNA repair 23µM
CC(=O)c1c(C)oc2ccc(NS(=O)(=O)c3ccc(O)c(C(=O)O)c3)cc12	none
CCCN(CC1CC1)S(=O)(=O)c1ccc(S(N)(=O)=O)cc1	none
Cc1ccnc(NC(=O)/C=C/c2cccs2)c1	VP16 counter 13µM, Giardia kill inconclusive, ELG1 DNA repair inconclusive, RORgamma inh 8.9µM (no result: p53 reactivation)
Cc1ccc(NC(=S)NCCC2=CCCCC2)cc1	VP16 counter 6.31µM, BRCA1 expr up inconclusive, p53 reactivation inconclusive, ELG1 DNA repair inconclusive, RORgamma inh 5.62µM
Cc1ccc(S(=O)(=O)N(C)C)cc1NC(=S)NC(C)CCC(C)C (stereo not drawn)	VP16 counter inconclusive, RORgamma inh 13µM
COc1ccc(CC(=S)NCCc2ccccc2)cc1	none (no result: p53 reactivation)
N#CCCN(Cc1ccccc1)C(=S)Nc1ccccc1	none

Screening data as filed in PubChem.
